Results: the supplement of paper PMC10121225
Structures can show the parent of a compound that is named as a salt.

tested on: hN + hpA co-culture (H1 iNGN2 human neurons + human primary astrocytes); assay: presynaptic density (SYNAPSIN1 puncta per MAP2 neurite area), Z-score vs DMSO controls; higher = more presynaptic puncta (synapse-promoting); settings: 3 µM; 72 h
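Further: immunostained co-cultures imaged by high-content microscopy, Z-score per plate against mean and SD of 0.1% DMSO wells, compounds added on differentiation day 18, analysed day 21.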

Compared with `CC(C)C[C@H](NC(=O)[C@H](Cc1ccccc1)NC(=O)c1cnccn1)B(O)O` [Bortezomib (PS-341)], `CCOC(=O)[C@H](CCc1ccccc1)N[C@@H](C)C(=O)N1C(=O)N(C)C[C@H]1C(=O)O` [Imidapril HCl] is higher in “presynaptic density (Z-score)” value: -3.27 for the first, -0.0695 for the second.

Compared with `NC(=O)c1cccc(-c2cccc(OC(=O)NC3CCCCC3)c2)c1`, `NC(=O)N1c2ccccc2CC(=O)c2ccccc21` is higher in “presynaptic density (Z-score)” value: -1.17 for the first, 0.372 for the second.

Going from `CC(C)CC(=O)Nc1n[nH]c2c1CN(C(=O)C1CCN(C)CC1)C2(C)C` to `Cc1nnc(C(C)C)n1C1C[C@H]2CC[C@@H](C1)N2CC[C@H](NC(=O)C1CCC(F)(F)CC1)c1ccccc1` (stereo in doubt) [Maraviroc], the “presynaptic density (Z-score)” value rises from -2.75 to -1.28.

First: O=C(CCCCCCC(=O)Nc1ccc([C@H]2O[C@@H](CSc3nc(-c4ccccc4)c(-c4ccccc4)o3)C[C@@H](c3ccc(CO)cc3)O2)cc1)NO [Tubacin]
Second: C/C(=C\C(=O)Nc1ccccc1C(=O)O)c1ccc2ccccc2c1
The “presynaptic density (Z-score)” value of the first is higher: 0.79 for the first, -1.34 for the second.

Going from `O=[N+]([O-])c1ccc2c(c1)S(=O)(=O)C=C2` [6-Nitrobenzo[b]thiophene 1,1-dioxide] to `Cc1ccc2c(=O)c3cccc(CC(=O)O)c3oc2c1C` [DMXAA (Vadimezan)], the “presynaptic density (Z-score)” value falls from 0.915 to -1.15.

Going from `CCCCOc1ccc(C(=O)Nc2ccc(F)cc2F)cc1` to `Cc1c(-c2ccc(O)cc2)n(Cc2ccc(OCCN3CCCCCC3)cc2)c2ccc(O)cc12` [Bazedoxifene HCl], the “presynaptic density (Z-score)” value falls from 0.219 to -0.982.

Going from `COc1cc2c(cc1Cc1cccc(Cl)c1F)c(=O)c(C(=O)O)cn2[C@H](CO)C(C)C` [Elvitegravir (GS-9137] to `COc1ccc2c(c1)c(C1=C(c3c[nH]c4ccccc34)C(=O)NC1=O)cn2CCCN(C)C`, the “presynaptic density (Z-score)” value falls from 0.597 to -0.96.

First: C[C@@H]1CN(CC(=O)Nc2ccc3c(c2)Cc2cccc(-c4cc(=O)cc(N5CCOCC5)o4)c2S3)C[C@H](C)O1
Second: CCNC(=O)c1noc(-c2cc(C(C)C)c(O)cc2O)c1-c1ccc(CN2CCOCC2)cc1
The “presynaptic density (Z-score)” value of the first is lower: -1.12 for the first, 3.55 for the second.

Going from `C[C@H](CS)C(=O)N1CCC[C@H]1C(=O)O` [Captopril] to `CC(C)NC[C@@H](C(=O)N1CCN(c2ncnc3c2[C@H](C)C[C@H]3O)CC1)c1ccc(Cl)cc1`, the “presynaptic density (Z-score)” value rises from -1.61 to -0.322.

Going from `CC(C)CCN1c2nc(Nc3cc(F)c(O)c(F)c3)ncc2N(C)C(=O)C1C` (centres undefined) to `CC(C)c1cc(-c2n[nH]c(=O)n2-c2ccc3c(ccn3C)c2)c(O)cc1O` [Ganetespib (STA-9090)], the “presynaptic density (Z-score)” value falls from 2.11 to 2.03.

Going from `C=CCc1cccc(C=NNC(=O)CN2CCN(Cc3ccccc3)CC2)c1O` to `Cc1ccc(NC(=O)c2ccc(CN3CCN(C)CC3)cc2)cc1Nc1nccc(-c2cccnc2)n1` [Gleevec (Imatinib)], the “presynaptic density (Z-score)” value rises from -1.87 to -0.283.

First: COC1CC2CCC(C)C(O)(O2)C(=O)C(=O)N2CCCCC2C(=O)OC(C(C)CC2CCC(OP(C)(C)=O)C(OC)C2)CC(=O)C(C)C=C(C)C(O)C(OC)C(=O)C(C)CC(C)C=CC=CC=C1C (centres undefined) [Ridaforolimus (Deforolimus]
Second: CCc1c2c(nc3ccc(OC(=O)N4CCC(N5CCCCC5)CC4)cc13)-c1cc3c(c(=O)n1C2)COC(=O)C3(O)CC (centres undefined) [Irinotecan HCl Trihydrate_Selleck]
The “presynaptic density (Z-score)” value of the first is higher: 0.509 for the first, -0.772 for the second.

First: C=C1C(=O)OC2C=C(C)CCC=C(C)CCC12 (centres undefined)
Second: C[C@@H]1CCN(C(=O)CC#N)C[C@@H]1N(C)c1ncnc2[nH]ccc12
The “presynaptic density (Z-score)” value of the first is higher: 0.309 for the first, -0.892 for the second.

Compared with `C#CCC(Cc1cnc2nc(N)nc(N)c2n1)c1ccc(C(=O)N[C@@H](CCC(=O)O)C(=O)O)cc1` (some centres undefined) [Pralatrexate], `COc1ccc(COc2ccc(Cc3cnc(N)nc3N)cc2OC)cc1` is lower in “presynaptic density (Z-score)” value: 0.0678 for the first, -0.788 for the second.

First: CC#CCn1c(N2CCC[C@@H](N)C2)nc2c1c(=O)n(Cc1nc(C)c3ccccc3n1)c(=O)n2C [Linagliptin]
Second: Cc1cc([C@@H](C)Nc2ccccc2C(=O)O)c2nc(N3CCOCC3)cc(=O)n2c1
The “presynaptic density (Z-score)” value of the first is higher: 0.688 for the first, -0.243 for the second.

Going from `CN(c1ncccc1CNc1nc(Nc2ccc3c(c2)CC(=O)N3)ncc1C(F)(F)F)S(C)(=O)=O` to `CC(C)(C)c1nc(-c2cccc(NS(=O)(=O)c3c(F)cccc3F)c2F)c(-c2ccnc(N)n2)s1`, the “presynaptic density (Z-score)” value rises from -0.85 to 0.941.

First: O=C(Nc1ccccc1-c1cn2c(CN3CCNCC3)csc2n1)c1cnc2ccccc2n1
Second: Nc1nc(OCc2cc(Br)cs2)c2[nH]cnc2n1 [Lomeguatrib]
The “presynaptic density (Z-score)” value of the first is lower: -1.26 for the first, -0.621 for the second.
